In the supplement of paper PMC10849652:
Of roughly 8,800 targets only a part is listed; those with a hit were picked by preference. About 0.5% of all pairs of compound and target were hits. Values without a mark were called inactive.

Tests used:
Test in all cases: log2 fold change, soluble protein after heating vs DMSO (PISA); higher = thermal stabilisation; K562 lysate, 10 uM; active = over 0.2 and 3.5 SD of the protein, either way, in both replicates (recomputed)
[1] = compound: NCC(=O)Nc1ccc(-n2nc(C(F)(F)F)cc2-c2ccc3c(ccc4ccccc43)c2)cc1
Outline: (§1)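 To prepare the extract, K562 pellets were dounce-homogenised in PBS pH 7.4 with 1 mM MgCl2, giving crude material at 1 mg/mL protein. This was treated with 10 μM compound for 30 min, then heated in aliquots for 3 min over 48°C-58°C before pooling and addition of NP-40 to 0.5% at 4°C. Centrifugation at 21,000xg for 90 min left soluble protein in the supernatant, which TMTpro 16plex LC-MS/MS quantified with equalised channel sums. Results are log-two fold changes in thermal stability compared with solvent controls, from duplicates.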

vorinostat = compound: O=C(CCCCCCC(=O)Nc1ccccc1)NO [vorinostat]
Outline: as §1

silmitasertib = compound: O=C(O)c1ccc2c(c1)nc(Nc1cccc(Cl)c1)c1ccncc12 [silmitasertib]
Outline: as §1

[2] = compound: O=C1NC(=O)C(c2cnc3ccccn23)=C1c1cn2c3c(cc(F)cc13)CN(C(=O)N1CCCCC1)CC2
Outline: as §1

entospletinib = compound: c1cn2cc(-c3ccc4cn[nH]c4c3)nc(Nc3ccc(N4CCOCC4)cc3)c2n1 [entospletinib]
Outline: as §1

Chain of UniProt Q13409 (Q13409 whole entry, looked up): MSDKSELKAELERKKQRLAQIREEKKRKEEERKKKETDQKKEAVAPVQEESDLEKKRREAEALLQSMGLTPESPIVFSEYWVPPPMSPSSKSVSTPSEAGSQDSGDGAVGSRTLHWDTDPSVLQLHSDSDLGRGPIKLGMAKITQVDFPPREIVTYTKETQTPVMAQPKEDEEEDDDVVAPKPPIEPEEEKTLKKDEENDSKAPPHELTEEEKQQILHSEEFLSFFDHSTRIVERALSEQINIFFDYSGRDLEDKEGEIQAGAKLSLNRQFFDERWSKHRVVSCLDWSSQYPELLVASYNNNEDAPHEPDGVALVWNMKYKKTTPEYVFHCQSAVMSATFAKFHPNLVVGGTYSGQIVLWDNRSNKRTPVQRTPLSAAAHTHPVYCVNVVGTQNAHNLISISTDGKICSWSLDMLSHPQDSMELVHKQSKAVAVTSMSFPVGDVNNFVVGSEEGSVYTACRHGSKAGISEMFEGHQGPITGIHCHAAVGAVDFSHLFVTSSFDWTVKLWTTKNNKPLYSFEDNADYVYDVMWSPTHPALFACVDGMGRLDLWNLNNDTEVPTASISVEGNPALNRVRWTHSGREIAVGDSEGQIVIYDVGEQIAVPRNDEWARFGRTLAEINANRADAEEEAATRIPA
Chain of UniProt Q9NYY8 (Q9NYY8 whole entry, looked up): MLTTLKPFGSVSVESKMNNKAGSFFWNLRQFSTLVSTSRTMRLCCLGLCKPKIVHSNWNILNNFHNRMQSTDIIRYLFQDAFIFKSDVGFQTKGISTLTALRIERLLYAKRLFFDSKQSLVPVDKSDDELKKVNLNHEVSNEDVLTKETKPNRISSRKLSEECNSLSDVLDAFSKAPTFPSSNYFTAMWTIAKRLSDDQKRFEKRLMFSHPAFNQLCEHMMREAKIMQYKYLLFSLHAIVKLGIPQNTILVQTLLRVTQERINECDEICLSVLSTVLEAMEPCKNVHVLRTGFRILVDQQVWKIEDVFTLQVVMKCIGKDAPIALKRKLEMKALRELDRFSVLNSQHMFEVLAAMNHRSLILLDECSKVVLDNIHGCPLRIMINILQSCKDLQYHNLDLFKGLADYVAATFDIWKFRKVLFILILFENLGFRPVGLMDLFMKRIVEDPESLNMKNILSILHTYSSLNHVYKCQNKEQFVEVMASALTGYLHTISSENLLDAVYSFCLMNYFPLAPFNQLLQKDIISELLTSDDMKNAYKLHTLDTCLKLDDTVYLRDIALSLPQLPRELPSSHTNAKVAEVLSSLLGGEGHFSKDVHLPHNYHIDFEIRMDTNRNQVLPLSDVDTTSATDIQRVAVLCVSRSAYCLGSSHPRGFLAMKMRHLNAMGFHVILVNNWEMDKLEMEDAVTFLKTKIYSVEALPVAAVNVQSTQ
Chain of UniProt P51116 (P51116 whole entry, looked up): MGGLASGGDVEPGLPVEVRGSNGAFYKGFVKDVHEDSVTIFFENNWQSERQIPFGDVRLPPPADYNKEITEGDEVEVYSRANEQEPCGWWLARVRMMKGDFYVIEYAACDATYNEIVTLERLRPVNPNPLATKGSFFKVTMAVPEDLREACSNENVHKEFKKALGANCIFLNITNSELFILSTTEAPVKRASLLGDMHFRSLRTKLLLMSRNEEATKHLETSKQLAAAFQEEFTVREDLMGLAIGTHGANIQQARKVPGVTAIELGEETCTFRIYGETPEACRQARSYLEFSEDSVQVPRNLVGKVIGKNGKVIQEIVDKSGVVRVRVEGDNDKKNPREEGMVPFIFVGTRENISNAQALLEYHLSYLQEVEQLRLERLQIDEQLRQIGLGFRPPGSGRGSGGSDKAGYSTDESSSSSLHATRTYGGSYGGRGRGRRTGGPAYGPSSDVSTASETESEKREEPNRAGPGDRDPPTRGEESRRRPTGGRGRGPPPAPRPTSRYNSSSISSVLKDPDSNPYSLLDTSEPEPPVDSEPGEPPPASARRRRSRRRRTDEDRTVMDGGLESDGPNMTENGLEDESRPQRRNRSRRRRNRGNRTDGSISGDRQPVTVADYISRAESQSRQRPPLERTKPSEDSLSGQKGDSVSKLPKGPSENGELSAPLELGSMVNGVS
Chain of UniProt Q8NFF5 (Q8NFF5 whole entry, looked up): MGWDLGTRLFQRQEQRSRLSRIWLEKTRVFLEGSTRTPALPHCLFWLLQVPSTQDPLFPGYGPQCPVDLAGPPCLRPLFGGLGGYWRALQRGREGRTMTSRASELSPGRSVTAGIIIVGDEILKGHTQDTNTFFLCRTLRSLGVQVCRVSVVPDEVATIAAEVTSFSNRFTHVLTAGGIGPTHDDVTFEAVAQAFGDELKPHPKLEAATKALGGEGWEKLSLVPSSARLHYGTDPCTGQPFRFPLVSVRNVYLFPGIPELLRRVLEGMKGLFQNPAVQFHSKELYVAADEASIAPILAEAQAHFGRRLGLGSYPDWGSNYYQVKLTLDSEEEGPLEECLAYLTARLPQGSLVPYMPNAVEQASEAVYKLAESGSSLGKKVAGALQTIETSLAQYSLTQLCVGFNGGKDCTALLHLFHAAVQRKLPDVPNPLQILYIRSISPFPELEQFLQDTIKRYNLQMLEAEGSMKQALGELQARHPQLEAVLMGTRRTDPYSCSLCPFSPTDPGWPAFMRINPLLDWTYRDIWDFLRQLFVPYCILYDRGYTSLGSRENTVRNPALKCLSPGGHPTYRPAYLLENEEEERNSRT
Chain of UniProt Q9UK97 (Q9UK97 whole entry, looked up): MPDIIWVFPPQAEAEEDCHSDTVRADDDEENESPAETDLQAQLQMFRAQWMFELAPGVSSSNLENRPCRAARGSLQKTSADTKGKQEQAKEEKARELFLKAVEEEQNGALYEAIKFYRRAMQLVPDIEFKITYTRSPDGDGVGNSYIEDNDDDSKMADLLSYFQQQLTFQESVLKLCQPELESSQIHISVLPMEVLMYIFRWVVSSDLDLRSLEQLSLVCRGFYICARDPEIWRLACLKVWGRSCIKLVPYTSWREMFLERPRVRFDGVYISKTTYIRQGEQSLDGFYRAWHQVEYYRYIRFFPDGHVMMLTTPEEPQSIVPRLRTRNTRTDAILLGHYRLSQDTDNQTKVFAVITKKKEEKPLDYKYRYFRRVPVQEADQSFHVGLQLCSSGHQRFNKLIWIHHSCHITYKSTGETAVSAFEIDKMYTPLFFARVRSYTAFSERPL
Chain of UniProt Q8NEZ5 (Q8NEZ5 whole entry, looked up): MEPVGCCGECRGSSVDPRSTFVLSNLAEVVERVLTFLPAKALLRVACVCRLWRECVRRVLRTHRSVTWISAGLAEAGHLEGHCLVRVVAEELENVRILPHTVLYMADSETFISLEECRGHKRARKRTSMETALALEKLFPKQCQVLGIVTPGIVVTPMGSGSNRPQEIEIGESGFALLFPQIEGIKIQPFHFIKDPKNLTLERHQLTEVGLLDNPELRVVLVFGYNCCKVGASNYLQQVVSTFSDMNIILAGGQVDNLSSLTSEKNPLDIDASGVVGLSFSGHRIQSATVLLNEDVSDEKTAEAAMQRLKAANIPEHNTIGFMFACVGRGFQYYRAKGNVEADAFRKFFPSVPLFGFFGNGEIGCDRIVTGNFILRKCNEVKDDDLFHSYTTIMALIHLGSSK
Chain of UniProt Q96EK7 (Q96EK7 whole entry, looked up): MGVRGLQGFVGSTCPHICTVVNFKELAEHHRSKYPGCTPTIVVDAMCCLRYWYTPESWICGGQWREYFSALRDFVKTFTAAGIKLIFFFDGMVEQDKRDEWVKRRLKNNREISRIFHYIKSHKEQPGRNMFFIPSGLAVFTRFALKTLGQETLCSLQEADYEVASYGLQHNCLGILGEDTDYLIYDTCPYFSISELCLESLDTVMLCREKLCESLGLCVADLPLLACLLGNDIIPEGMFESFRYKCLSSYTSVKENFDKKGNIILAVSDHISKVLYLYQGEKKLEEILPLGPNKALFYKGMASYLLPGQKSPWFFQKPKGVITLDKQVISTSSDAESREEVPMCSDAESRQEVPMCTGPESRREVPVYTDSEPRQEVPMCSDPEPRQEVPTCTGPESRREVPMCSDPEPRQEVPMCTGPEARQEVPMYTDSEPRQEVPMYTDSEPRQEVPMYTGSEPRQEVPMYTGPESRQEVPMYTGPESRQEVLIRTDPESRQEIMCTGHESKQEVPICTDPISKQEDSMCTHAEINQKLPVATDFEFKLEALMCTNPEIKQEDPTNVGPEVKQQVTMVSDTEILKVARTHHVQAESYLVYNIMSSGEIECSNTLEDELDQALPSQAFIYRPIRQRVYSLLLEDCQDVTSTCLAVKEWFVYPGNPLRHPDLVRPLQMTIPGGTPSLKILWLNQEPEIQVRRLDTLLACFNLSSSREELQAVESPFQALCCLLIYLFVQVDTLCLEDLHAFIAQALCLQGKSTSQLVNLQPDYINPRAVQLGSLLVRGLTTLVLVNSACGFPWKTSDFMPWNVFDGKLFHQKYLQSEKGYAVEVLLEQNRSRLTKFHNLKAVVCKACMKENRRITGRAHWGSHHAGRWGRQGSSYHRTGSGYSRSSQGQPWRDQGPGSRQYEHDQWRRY
Chain of UniProt Q9UET6 (Q9UET6 whole entry, looked up): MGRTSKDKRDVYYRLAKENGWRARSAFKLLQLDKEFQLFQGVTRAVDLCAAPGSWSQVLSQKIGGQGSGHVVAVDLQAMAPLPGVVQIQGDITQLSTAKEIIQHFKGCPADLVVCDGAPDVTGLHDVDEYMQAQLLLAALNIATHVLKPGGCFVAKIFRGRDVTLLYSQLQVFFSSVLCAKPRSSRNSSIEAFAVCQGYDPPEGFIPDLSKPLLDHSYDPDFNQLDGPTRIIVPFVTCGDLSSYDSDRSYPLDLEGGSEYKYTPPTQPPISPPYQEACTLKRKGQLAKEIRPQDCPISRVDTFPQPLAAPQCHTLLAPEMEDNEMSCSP
Chain of UniProt Q15717 (Q15717 whole entry, looked up): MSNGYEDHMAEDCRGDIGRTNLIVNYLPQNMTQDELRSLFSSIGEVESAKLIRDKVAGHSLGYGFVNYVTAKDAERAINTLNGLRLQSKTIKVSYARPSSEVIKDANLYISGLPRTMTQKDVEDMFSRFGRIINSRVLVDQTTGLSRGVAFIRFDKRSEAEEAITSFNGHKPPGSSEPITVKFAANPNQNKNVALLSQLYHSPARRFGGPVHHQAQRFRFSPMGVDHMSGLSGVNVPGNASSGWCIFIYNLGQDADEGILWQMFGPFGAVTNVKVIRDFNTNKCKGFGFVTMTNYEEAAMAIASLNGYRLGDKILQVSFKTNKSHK

Target	log2 fold change [1]	log2 fold change (vorinostat)	log2 fold change (silmitasertib)	log2 fold change [2]	log2 fold change (entospletinib)
FAM83A (UniProt Q86UY5)	-0.049	-0.417 (active)	-0.034	-0.052	-0.002
EXOC5 (UniProt O00471)	0.036	-0.293 (active)	0.036	0.002	0.025
FLAD1 (UniProt Q8NFF5)	-0.012	-0.397 (active)	0.102	-0.005	0.037
EXOC4 (UniProt Q96A65)	0.009	-0.389 (active)	0.041	-0.022	-0.006
GGA2 (UniProt Q9UJY4)	-0.042	-0.313 (active)	0.016	0.022	-0.026
GALK1 isoform 2 (UniProt P51570)	-0.017	-0.338 (active)	0.063	0.023	-0.088
FDFT1 (UniProt P37268)	-0.004	-0.006	0.041	0.004	0.06
EIF2B4 isoform 2 (UniProt Q9UI10)	0.023	-0.209	0.013	-0.002	0.012
ENY2 (UniProt Q9NPA8)	-0.066	0.118	-0.032	0.016	-0.018
FBXO9 (UniProt Q9UK97)	-0.154	-0.135	0.009	-0.046	-0.188
ECH1 (UniProt Q13011)	0.041	0.081	-0.026	-0.052	0.022
EEF1AKMT4 (UniProt P0DPD7)	0.053	-0.312 (active)	0.029	0.035	0.012
GABPB1 (UniProt Q06547)	0	-0.299 (active)	0.008	-0.052	-0.004
FTSJ3 (UniProt Q8IY81)	-0.034	0.068	0.017	0.012	-0.043
FAM83D (UniProt Q9H4H8)	0	-0.243 (active)	0.031	-0.004	0.021
FAU (UniProt E9PR30)	0.006	0.212 (active)	0.047	-0.006	0.016
ESPL1 (UniProt Q14674)	0.027	-0.21	0.098	0.057	-0.066
FCHO1 (UniProt O14526)	0.041	-0.286 (active)	0.03	-0.006	0.024
DUS2 (UniProt Q9NX74)	-0.01	-0.014	0.555 (active)	-0.037	-0.042
DSTN (UniProt P60981)	-0.012	-0.34 (active)	0.014	-0.031	-0.021
EMC7 (UniProt Q9NPA0)	0.015	0.085	-0.007	-0.018	-0.023
EXTL2 (UniProt Q9UBQ6)	-0.171	0.189	-0.053	0.01	-0.036
GIGYF2 (UniProt Q6Y7W6)	-0.001	-0.252 (active)	-0.007	-0.042	0.017
FASTKD2 (UniProt Q9NYY8)	0.008	-0.524 (active)	0.044	0.025	0.013
FECH isoform 2 (UniProt P22830)	-0.185	-0.401	-0.03	-0.021	0.977
ERCC4 (UniProt Q92889)	0.026	-0.241 (active)	0.002	-0.065	0.021
GEMIN5 (UniProt Q8TEQ6)	0	-0.479 (active)	0.004	-0.001	0.004

Target	log2 fold change [1]	log2 fold change (vorinostat)	log2 fold change (silmitasertib)	log2 fold change [2]	log2 fold change (entospletinib)
FASTKD5 (UniProt Q7L8L6)	0.016	-0.354 (active)	0.053	0.022	-0.008
EIF2AK1 (UniProt Q9BQI3)	-0.089	-0.18	0.03	-0.059	0.009
EEF1A1P5 (UniProt Q5VTE0)	0.04	-0.311 (active)	-0.017	0.005	0.033
ENGASE (UniProt Q8NFI3)	-0.01	-0.337 (active)	0.05	-0.013	-0.004
ELAVL1 isoform 2 (UniProt Q15717)	0.042	-0.326 (active)	0.059	-0.051	0
DST (UniProt Q03001)	0.262	-0.035	-0.02	0.01	-0.03
FTSJ1 (UniProt Q9UET6)	-0.024	-0.326 (active)	0.024	0.009	0.05
FPGT (UniProt O14772)	-0.014	-0.574 (active)	0.008	-0.015	-0.062
GBF1 (UniProt Q92538)	-0.019	-0.304 (active)	0.023	0.043	0.008
FANCD2 isoform 1 (UniProt Q9BXW9)	0.078	-0.25 (active)	-0.012	0.008	-0.005
GAMT (UniProt Q14353)	-0.046	-0.423 (active)	-0.008	-0.049	-0.001
FBRSL1, A0A3B3IRR3	0.043	0.142	-0.013	0.069	-0.087
GCN1 (UniProt Q92616)	0.01	-0.374 (active)	0.114	0.033	-0.011
FBXO22 (UniProt Q8NEZ5)	0.014	-0.477 (active)	-0.022	-0.018	0.014
FAM53B (UniProt Q14153)	0.056	-0.06	0.049	0.02	-0.003
EXOC6 (UniProt Q8TAG9)	-0.074	-0.301 (active)	0.057	-0.006	0.021
DSN1 (UniProt Q9H410)	-0.028	-0.358 (active)	-0.007	0.008	-0.017
DVL2 (UniProt O14641)	-0.056	0.33 (active)	0.049	0.078	-0.015
FAM120B (UniProt Q96EK7)	-0.002	-0.299 (active)	0.041	-0.022	-0.001
EPB41 (UniProt P11171)	-0.046	0.035	0.007	-0.034	0
DYNC1I2 isoform 2 (UniProt Q13409)	0.138	0.07	0.008	0.054	0.039
GATAD2A isoform 3 (UniProt Q86YP4)	0.023	-0.213 (active)	-0.028	0.019	-0.001
EPHX2 (UniProt P34913)	0.002	0.243 (active)	0.002	-0.021	-0.058
EEFSEC (UniProt P57772)	-0.022	-0.325 (active)	0.052	-0.012	-0.009
EWSR1 isoform 5 (UniProt Q01844)	0.027	0.036	-0.034	0.006	0.014
FXR2 (UniProt P51116)	0.033	-0.25 (active)	-0.039	-0.022	-0.064
